This note sets out measurements from the supplement of paper PMC10338343.

± gives the standard deviation.

The test system of the first assay is MILI (PIWIL2) piRISC loaded with L1MC piRNA (26 nt). As to the kind of experiment: pre-steady-state target cleavage rate (min^-1); guide: L1MC piRNA 5'p-UAACUAAAUACUAUGCAAGCUGUAGG; MIWI and MILI are mouse PIWI proteins and EfPiwi is from a freshwater sponge; tags in brackets are library labels; higher = faster piRNA-guided slicing of the target. To be noted: auxiliary factor: 500 nM mouse GTSF1. On the procedure: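 Cleave-'n-Seq: a library of target RNAs (target site embedded in constant flanks, ACAGCATTCCGCGTTAGTGATATCCG... 5' flank; DNA-blocked outside the site) at 0.1 nM was incubated with 1 nM active mouse MILI or MIWI piRISC (synthetic 5'-monophosphorylated piRNA guide) with or without 500 nM mouse GTSF1 at 33 °C for 1 min to 16 h. Uncleaved targets were sequenced and normalised to non-target controls, and the pooled three trials were fitted to a burst-and-steady-state model to give the pre-steady-state cleavage rate (min^-1; k3 is constrained to at most 1e-4). Sequence is the target site only; target names encode pairing extent (gX:gY) and contiguous / 1-mismatch / 2-mismatch / bulge geometry. Fits with R² ≤ 0 are excluded.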
For UCCUGGAUGAGCUUGCAUUGUAAUUAGUUA, the “pre-steady-state target cleavage rate” value was found to be 0.0683 ± 0.013. Regarding UCCUCCUACAGCUUGCAUAGUACUUUAGUUA, the “pre-steady-state target cleavage rate” value was determined as 0.216 ± 0.017. For the sequence UCCUGGUUCAGCUUGGAUAGUAUUUAGUUA, the “pre-steady-state target cleavage rate” value came out at 0.191 ± 0.022. For the sequence UCCUGGAACAGCUUGCUUAGAAUUUAGUUA, the “pre-steady-state target cleavage rate” value amounted to 0.0285 ± 0.0057. Same read-out and setting: to UCCUCCUUCAGCUUGCAUAGUAUUUUGUUA belongs 0.139 ± 0.021; to UCCUGGAACAGCUUGCAUAGUAUAUACUUA, 0.0233 ± 0.01; to UCCUCCUCACAGCUUGCAUAGUAUUUAGUUA, 0.369 ± 0.021. Regarding UCCUGCUACAGCUUGCAUAGUUAUUUAGUUA, the “pre-steady-state target cleavage rate” value turned out to be 0.0195 ± 0.0087. Regarding UCCUGGAACAGCUUGCAUAGUAUUUAUUA, the “pre-steady-state target cleavage rate” value stood at 0.046 ± 0.014.

UCCUCCUACAGGAAGCAUAGUAUUUUCAAA: the “pre-steady-state target cleavage rate” value was determined as 0.0352 ± 0.012. Still for that read-out and setting: to UCCUCCUACAGCAACCAUAGUAUUUAGUAA belongs 0.255 ± 0.043; to UCCUGCUACAGGUUGCAUAGUAUUUUGUUA, 0.165 ± 0.028; to UCCUGGAACAGGUUGGAUAGUAUUUAGUUA, 0.164 ± 0.02.

For the sequence UCCUGGAUCUGCUAGCAUAGUAUUUAGUUA, the “pre-steady-state target cleavage rate” value is 0.168 ± 0.014. As for UCCUCCUACAGCUUGCAUAGUAAUUUGUUA, the “pre-steady-state target cleavage rate” value came to 0.111 ± 0.021.

As to UCCUGGAUGUCGAAGCAUAGUAUUUACUUA, the “pre-steady-state target cleavage rate” value is 0.00488 ± 0.0029. For UCCUGGAUGACCUUGCAUAGUUUUUAGUUA, the “pre-steady-state target cleavage rate” value was found to be 0.0191 ± 0.0076. UCCUGGAUCAGCUAGCAUAGUAUUUACAAA: the “pre-steady-state target cleavage rate” value was found to be 0.127 ± 0.023.

As to UCCUGGAUGAGCAUGCAUAGUAUAUAGUUA, the “pre-steady-state target cleavage rate” value stood at 0.213 ± 0.022. Same read-out and setting: with UCCUGCUACGAGCUUGCAUAGUAUUUAGUUA the figure was 0.217 ± 0.026; with UCCUGGUACACCUUGCAUAGUAUUUUCAAA, 0.0291 ± 0.016. As for UCCUGGAACAGCCUUGCAUAGUAUUUAGUUA, the “pre-steady-state target cleavage rate” value worked out at 0.225 ± 0.019.

Take UCCUGGUACAGCUUGCAAUAGUAUUUAGUUA: the “pre-steady-state target cleavage rate” value is 0.0322 ± 0.0093. Same read-out and setting: to UCCUGGAUCACGAUGCAUAGUAUUUACAAA belongs 0.0606 ± 0.015. Consider UCCUGGUCAGCUUGCAUAGUAUUUAGUUA, for which the “pre-steady-state target cleavage rate” value was 0.269 ± 0.016.

The same assay, now with this note: auxiliary factor: none (no GTSF1).
With UCCUGGAUGAGCUUGCAUUGUAAUUAGUUA, the “pre-steady-state target cleavage rate” value is 0.0035 ± 0.0031.

Regarding UCCUCCUACAGCUUGCAUAGUACUUUAGUUA, the “pre-steady-state target cleavage rate” value was 0.00628 ± 0.0027.

UCCUGGUUCAGCUUGGAUAGUAUUUAGUUA: the “pre-steady-state target cleavage rate” value amounted to 0.013 ± 0.0035.

With UCCUCCUUCAGCUUGCAUAGUAUUUUGUUA, the “pre-steady-state target cleavage rate” value is 0.00287 ± 0.002.

Turning to UCCUCCUCACAGCUUGCAUAGUAUUUAGUUA, the “pre-steady-state target cleavage rate” value amounted to 0.0102 ± 0.0027. In the case of UCCUGCUACAGCUUGCAUAGUUAUUUAGUUA, the “pre-steady-state target cleavage rate” value turned out to be 0.00428 ± 0.0024. UCCUGCUACAGGUUGCAUAGUAUUUUGUUA: the “pre-steady-state target cleavage rate” value is 0.00477 ± 0.0031. Take UCCUGGAACAGGUUGGAUAGUAUUUAGUUA: the “pre-steady-state target cleavage rate” value was 0.00851 ± 0.0024. The same measure, in the same setting: to UCCUGGAUCUGCUAGCAUAGUAUUUAGUUA belongs 0.00596 ± 0.0019; to UCCUCCUACAGCUUGCAUAGUAAUUUGUUA, 0.00269 ± 0.0026. As to UCCUGGAUGAGCAUGCAUAGUAUAUAGUUA, the “pre-steady-state target cleavage rate” value stood at 0.00752 ± 0.0029. For UCCUGCUACGAGCUUGCAUAGUAUUUAGUUA, the “pre-steady-state target cleavage rate” value worked out at 0.00594 ± 0.0032.

In the case of UCCUGGAACAGCCUUGCAUAGUAUUUAGUUA, the “pre-steady-state target cleavage rate” value was 0.00974 ± 0.003. As for UCCUGGUACAGCUUGCAAUAGUAUUUAGUUA, the “pre-steady-state target cleavage rate” value was 0.00408 ± 0.0024. The same measure, in the same setting: to UCCUGGUCAGCUUGCAUAGUAUUUAGUUA belongs 0.012 ± 0.0027.
